From PubChem BioAssay (NCATS)
Results filed as inconclusive are left out. Activity calls are given as the source filed them. Calls follow the shape of the dose curve; as a rule, active = well fitted inhibition curve with a large enough effect; inconclusive = small, poorly fitted or top-dose-only effect; inactive = flat fitted curve, though single readings scatter.

What was measured:
[1] = qHTS profiling for inhibitors of Plasmodium falciparum proliferation (AID 504749); also: nearly all actives have a fitted effect of over 60% in size;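 as to activity, negative = inhibition: 0% = DMSO vehicle and full inhibition = artemisinin control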; conditions: P. falciparum in erythrocytes, SYBR Green DNA, 72 h
Outline: (§1)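 In a 72 h erythrocytic culture (37 C, humidified, 5% CO2) at 2.5% hematocrit and 0.3% starting parasitemia, compounds were tested; SYBR Green I in detergent lysis buffer stained parasite DNA overnight.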

7G8 = experiment: as above; conditions: P. falciparum in erythrocytes, SYBR Green DNA, 72 h; series mostly up to 28.7 µM
Outline: as §1

AA1029 = experiment: as above; conditions: P. falciparum in erythrocytes, SYBR Green DNA, 72 h; series mostly up to 28.7 µM
Outline: as §1

AS120 = experiment: as above; conditions: P. falciparum in erythrocytes, SYBR Green DNA, 72 h; series mostly up to 28.7 µM
Outline: as §1

ATS95 = experiment: as above; conditions: P. falciparum in erythrocytes, SYBR Green DNA, 72 h; series mostly up to 28.7 µM
Outline: as §1

C2A = experiment: as above; conditions: P. falciparum in erythrocytes, SYBR Green DNA, 72 h; series mostly up to 28.7 µM
Outline: as §1

CP185 = experiment: as above; conditions: P. falciparum in erythrocytes, SYBR Green DNA, 72 h; series mostly up to 28.7 µM
Outline: as §1

3D7 = experiment: as above; conditions: P. falciparum in erythrocytes, SYBR Green DNA, 72 h; series mostly up to 28.7 µM
Outline: as §1

ATS189 = experiment: as above; conditions: P. falciparum in erythrocytes, SYBR Green DNA, 72 h; series mostly up to 28.7 µM
Outline: as §1

[2] = at 28.7 µM (top of the series), parasite line A
[3] = at 28.7 µM (top of the series), parasite line B
[4] = at 12.8 µM (top of the series), parasite line A
[5] = at 12.8 µM (top of the series), parasite line B
Potency is read from the fitted curve at half-maximal effect.

Brc1c(NC2=NCCN2)ccc2nccnc12
active: Potency (7G8) 11.2 µM
inactive: activity, negative = inhibition [1, 2] 0% | activity, negative = inhibition [1, 3] 3.95% | Potency (AA1029) | Potency (AS120) | Potency (ATS95) | Potency (C2A) | Potency (CP185)

c1cc(CN2CCCCC2)cc(OCCCNc2nc3ccccc3s2)c1
active: Potency (7G8) 6.31 µM | Potency (AS120) 5.01 µM | Potency (ATS95) 7.94 µM

COc1ccc(CCN(C)CCCC(C#N)(c2cc(OC)c(OC)c(OC)c2)C(C)C)cc1OC (stereo not drawn)
active: Potency (7G8) 10 µM

CCCC(C(=O)OCCN(CC)CC)(c1ccccc1)c1ccccc1
active: Potency (3D7) 10 µM | Potency (7G8) 3.98 µM | Potency (AA1029) 11.2 µM

CCN(CC)CCOCCOC(=O)C1(c2ccccc2)CCCC1
active: Potency (7G8) 1.78 µM | Potency (AS120) 12.6 µM | Potency (ATS189) 7.08 µM | Potency (ATS95) 11.2 µM
inactive: Potency (AA1029) | Potency (CP185)

CCCCNc1c(C(=O)OCC)c(C)nc2c1cnn2CC
inactive: activity, negative = inhibition [1, 2] 2.9% | activity, negative = inhibition [1, 3] -6.97% | Potency (3D7) | Potency (AA1029) | Potency (ATS189) | Potency (ATS95) | Potency (C2A) | Potency (CP185)

CCN(CC)CC(=O)Nc1c(C)cccc1C
inactive: activity, negative = inhibition [1, 2] 7.16% | activity, negative = inhibition [1, 3] 15.8% | Potency (3D7) | Potency (AA1029) | Potency (AS120) | Potency (ATS189) | Potency (ATS95) | Potency (C2A) | Potency (CP185)

Fc1ccc(C(c2ccc(F)cc2)N2CCN(C/C=C/c3ccccc3)CC2)cc1
active: Potency (7G8) 4.47 µM | Potency (AS120) 10 µM

C#CCN(C)CCCOc1ccc(Cl)cc1Cl
inactive: activity, negative = inhibition [1, 2] 6.5% | activity, negative = inhibition [1, 3] 12.2% | Potency (3D7) | Potency (AA1029) | Potency (AS120) | Potency (ATS189) | Potency (ATS95) | Potency (C2A) | Potency (CP185)

COCCCC/C(=N\OCCN)c1ccc(C(F)(F)F)cc1
active: Potency (7G8) 10 µM
inactive: activity, negative = inhibition [1, 2] -21.1% | Potency (3D7) | Potency (ATS189)

CC(C)NNC(=O)c1ccncc1
inactive: activity, negative = inhibition [1, 2] -11.8% | Potency (3D7) | Potency (7G8) | Potency (AS120) | Potency (ATS189) | Potency (C2A) | Potency (CP185)
active: Potency (AA1029) 7.94 µM

CCCCNc1ccc(C(=O)OCCN(C)C)cc1
inactive: activity, negative = inhibition [1, 4] 20% | Potency (3D7) | Potency (7G8) | Potency (AA1029) | Potency (AS120) | Potency (ATS95) | Potency (C2A) | Potency (CP185)

C[C@]12CCC(=O)C=C1CC[C@@H]1[C@@H]2CC[C@@]2(C)[C@H]1CC[C@]2(O)C(=O)CO
inactive: activity, negative = inhibition [1, 2] -9.28% | activity, negative = inhibition [1, 3] 20.5% | Potency (3D7) | Potency (AA1029) | Potency (AS120) | Potency (ATS189) | Potency (ATS95) | Potency (C2A) | Potency (CP185)

CN(C)CCCN1c2ccccc2Sc2ccc(C(F)(F)F)cc21
active: Potency (7G8) 5.01 µM
inactive: Potency (ATS95) | Potency (C2A)

CCCCCCCC/C=C\CCCCCCCC(=O)NCc1ccc(O)c(OC)c1
active: Potency ([1]; parasite line A) 7.08 µM | Potency (ATS189) 8.91 µM | Potency (CP185) 11.2 µM

COC(=O)[C@@H](N)Cc1ccc(O)c(O)c1
inactive: activity, negative = inhibition [1, 3] -10.7% | Potency (AA1029) | Potency (AS120) | Potency (ATS189) | Potency (ATS95) | Potency (CP185)

CC(C)(C)c1ccc(C(=O)CCCN2CCC(OC(c3ccccc3)c3ccccc3)CC2)cc1
active: Potency ([1]; parasite line A) 10 µM | Potency (3D7) 7.94 µM | Potency (7G8) 3.55 µM | Potency (AA1029) 10 µM | Potency (AS120) 6.31 µM | Potency (ATS189) 10 µM | Potency (ATS95) 8.91 µM

CCCN1C[C@H](CSC)C[C@@H]2c3cccc4[nH]cc(c34)C[C@H]21
active: Potency (7G8) 11.2 µM | Potency (AS120) 12.6 µM | Potency (ATS95) 7.94 µM
inactive: Potency (3D7) | Potency (CP185)

CC1=NS(=O)(=O)c2cc(Cl)ccc2N1
inactive: activity, negative = inhibition [1, 2] -21.1% | Potency (3D7) | Potency (7G8) | Potency (AA1029) | Potency (ATS189) | Potency (ATS95) | Potency (C2A)

CCOC(=O)C1=C(C)NC(C)=C(C(=O)OC)C1c1cccc(Cl)c1Cl (stereo not drawn)
inactive: activity, negative = inhibition [1, 2] -7.27% | activity, negative = inhibition [1, 3] -5.02% | Potency (3D7) | Potency (AA1029) | Potency (AS120) | Potency (ATS189) | Potency (ATS95) | Potency (C2A) | Potency (CP185)

C[n+]1cc2c3c(ccc2c2ccc4cc5c(cc4c21)OCO5)OCO3
inactive: activity, negative = inhibition [1, 2] -18.2% | activity, negative = inhibition [1, 3] -15.2% | Potency (AA1029) | Potency (AS120) | Potency (ATS95) | Potency (C2A) | Potency (CP185)

Nc1nc(N)c2nc(-c3ccccc3)c(N)nc2n1
inactive: activity, negative = inhibition [1, 3] 5.12% | Potency (AA1029) | Potency (AS120) | Potency (ATS189) | Potency (ATS95) | Potency (C2A) | Potency (CP185)
active: Potency ([1]; parasite line A) 2 µM | Potency (3D7) 7.08 µM

NC(N)=N/N=C/c1c(Cl)cccc1Cl
active: Potency (7G8) 11.2 µM
inactive: Potency (3D7) | Potency (AS120)

CC1=C(C)C(=O)C(CCCCC#CCCCC#CCO)=C(C)C1=O
active: Potency ([1]; parasite line A) 11.2 µM | Potency (3D7) 12.6 µM | Potency (7G8) 2.51 µM | Potency (AS120) 6.31 µM | Potency (C2A) 10 µM

O=C(CCCN1CCC(O)(c2cccc(C(F)(F)F)c2)CC1)c1ccc(F)cc1
active: Potency ([1]; parasite line A) 8.91 µM | Potency ([1]; parasite line B) 8.91 µM | Potency (7G8) 3.98 µM | Potency (AA1029) 7.08 µM | Potency (AS120) 7.94 µM | Potency (ATS189) 8.91 µM | Potency (ATS95) 10 µM | Potency (C2A) 11.2 µM

CN1CCN(C2=Nc3ccccc3Oc3ccc(Cl)cc32)CC1
inactive: activity, negative = inhibition [1, 4] 4.87% | activity, negative = inhibition [1, 5] -8.95% | Potency (3D7) | Potency (AA1029) | Potency (AS120) | Potency (ATS189) | Potency (ATS95) | Potency (C2A) | Potency (CP185)

O=C1CC2(CCCC2)CC(=O)N1CCCCN1CCN(c2ncccn2)CC1
inactive: activity, negative = inhibition [1, 2] 11.6% | activity, negative = inhibition [1, 3] 9.29% | Potency (3D7) | Potency (AA1029) | Potency (AS120) | Potency (ATS189) | Potency (ATS95) | Potency (C2A) | Potency (CP185)

CN(C)CCOC(=O)COc1ccc(Cl)cc1
inactive: activity, negative = inhibition [1, 4] 18.7% | activity, negative = inhibition [1, 5] -4.94% | Potency (7G8) | Potency (AA1029) | Potency (AS120) | Potency (ATS189) | Potency (ATS95) | Potency (C2A) | Potency (CP185)

CN(C)C/C=C(/c1ccc(Br)cc1)c1cccnc1
inactive: activity, negative = inhibition [1, 2] -2.53% | Potency (3D7) | Potency (ATS189) | Potency (C2A) | Potency (CP185)
active: Potency (7G8) 8.91 µM

CC(C)[N+](C)(CCOC(=O)C1c2ccccc2Oc2ccccc21)C(C)C
inactive: Potency (CP185)

CCn1cc(C(=O)O)c(=O)c2cc3c(cc21)OCO3
inactive: activity, negative = inhibition [1, 2] -8.68% | activity, negative = inhibition [1, 3] -3.36% | Potency (3D7) | Potency (AA1029) | Potency (AS120) | Potency (ATS189) | Potency (ATS95) | Potency (C2A) | Potency (CP185)

NC1=NCC2c3ccccc3Cc3ccccc3N12 (stereo not drawn)
inactive: activity, negative = inhibition [1, 2] -23% | Potency (3D7) | Potency (AA1029) | Potency (AS120) | Potency (ATS189) | Potency (ATS95) | Potency (C2A) | Potency (CP185)

NC(=Nc1ccccc1)Nc1ccccc1
inactive: activity, negative = inhibition [1, 2] -14.1% | activity, negative = inhibition [1, 3] -13.7% | Potency (3D7) | Potency (AA1029) | Potency (AS120) | Potency (ATS189) | Potency (ATS95) | Potency (C2A) | Potency (CP185)

C=CCc1ccccc1OCC(O)CNC(C)C (stereo not drawn)
inactive: activity, negative = inhibition [1, 2] -5.93% | Potency (3D7) | Potency (C2A)
active: Potency (7G8) 8.91 µM | Potency (AA1029) 10 µM | Potency (AS120) 4.47 µM

COCCOC(=O)C1=C(C)NC(C)=C(C(=O)OC(C)C)C1c1cccc([N+](=O)[O-])c1 (stereo not drawn)
active: Potency (7G8) 11.2 µM | Potency (AS120) 7.94 µM
inactive: Potency (C2A)

COc1cc(C(=O)OCCCN2CCCN(CCCOC(=O)c3cc(OC)c(OC)c(OC)c3)CC2)cc(OC)c1OC
active: Potency (3D7) 11.2 µM | Potency (7G8) 8.91 µM | Potency (AA1029) 11.2 µM | Potency (AS120) 10 µM | Potency (ATS189) 8.91 µM

CCC(=O)c1ccc2c(c1)N(CCCN(C)C)c1ccccc1S2
inactive: activity, negative = inhibition [1, 2] -23.2% | activity, negative = inhibition [1, 3] -3.51% | Potency (3D7) | Potency (CP185)

CCOC(=O)C1=C(C)NC(C)=C(C(=O)OC)C1c1cccc([N+](=O)[O-])c1 (stereo not drawn)
inactive: Potency (C2A)
active: Potency (7G8) 10 µM | Potency (AA1029) 11.2 µM | Potency (AS120) 11.2 µM

NC(Cc1ccc(Cl)cc1)C(=O)O (stereo not drawn)
inactive: activity, negative = inhibition [1, 2] 17.3% | activity, negative = inhibition [1, 3] 7.34% | Potency (3D7) | Potency (AA1029) | Potency (AS120) | Potency (ATS189) | Potency (ATS95) | Potency (C2A) | Potency (CP185)

Cc1nc2sccn2c(=O)c1CCN1CCC(=C(c2ccc(F)cc2)c2ccc(F)cc2)CC1
active: Potency (7G8) 10 µM | Potency (AS120) 11.2 µM
